Compound activity: PubChem, several laboratories
CF NFkB block – cystic fibrosis NF-kB activation inhibition | KKLEB NF-kB-GFP reporter, PAF-induced, GFP fluorescence overnight | inhibition, % at 5 µM | 0.86% of 360,000 active;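 active = at least 50% inhibition at 5 µM, scaled per plate between neutral and stimulator controls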;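 note: PAF is a Pseudomonas aeruginosa culture filtrate used as stimulus; plate controls were PAF-stimulated DMSO wells for no effect and unstimulated DMSO wells for full effect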
ABHD5-PLIN5 inh – blocks binding of human ABHD5 to perilipin-5; Q00G26+Q8WTS1; 0.78% of 360,000 active; Split G. princeps luciferase complementation, luminescence, 4 h; inhibition, % at 4 µM; AID 602281;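 active = inhibition above the mean inhibition across every tested compound plus 3 SD, cut at about 22% in these data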;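 note: 0% = DMSO only wells and the 100% control is not disclosed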
Mdm2 MdmX PPI – disrupts the human Mdm2-MdmX interaction | 3% of 330,000 active | AID 485346 | inhibition, % at 8 µM | O15151+Q00987 | SaOS-2 split-luciferase Mdm2/MdmX complementation, luminescence;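 active = inhibition of at least 50% at 8 µM in the primary screen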
Target sequence (O15151 whole entry, looked up): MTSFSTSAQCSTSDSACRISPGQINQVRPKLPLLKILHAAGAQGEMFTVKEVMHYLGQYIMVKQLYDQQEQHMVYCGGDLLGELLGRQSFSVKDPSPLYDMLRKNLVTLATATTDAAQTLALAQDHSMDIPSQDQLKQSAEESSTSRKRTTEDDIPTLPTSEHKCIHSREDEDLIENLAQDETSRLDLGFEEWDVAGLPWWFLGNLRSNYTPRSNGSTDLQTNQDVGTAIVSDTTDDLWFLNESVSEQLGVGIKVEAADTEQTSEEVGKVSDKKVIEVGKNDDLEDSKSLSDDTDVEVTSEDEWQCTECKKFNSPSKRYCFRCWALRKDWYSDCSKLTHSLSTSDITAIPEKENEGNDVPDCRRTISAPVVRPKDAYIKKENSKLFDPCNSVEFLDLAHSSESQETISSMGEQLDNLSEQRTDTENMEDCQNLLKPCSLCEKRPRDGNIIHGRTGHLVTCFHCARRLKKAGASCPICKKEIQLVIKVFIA
Target sequence (Q00987 whole entry, looked up): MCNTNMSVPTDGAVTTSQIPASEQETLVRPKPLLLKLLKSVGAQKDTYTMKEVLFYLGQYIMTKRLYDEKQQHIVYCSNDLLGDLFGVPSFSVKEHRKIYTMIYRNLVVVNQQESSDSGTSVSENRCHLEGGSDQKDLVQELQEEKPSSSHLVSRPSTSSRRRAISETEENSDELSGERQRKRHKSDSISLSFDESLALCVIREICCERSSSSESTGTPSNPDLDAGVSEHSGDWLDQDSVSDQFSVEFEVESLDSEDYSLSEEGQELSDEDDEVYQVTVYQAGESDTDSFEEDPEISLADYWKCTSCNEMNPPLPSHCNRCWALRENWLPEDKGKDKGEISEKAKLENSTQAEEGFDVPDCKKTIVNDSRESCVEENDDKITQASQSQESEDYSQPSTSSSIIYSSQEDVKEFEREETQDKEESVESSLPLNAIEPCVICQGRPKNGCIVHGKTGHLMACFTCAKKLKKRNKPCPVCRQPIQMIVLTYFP
KKLEB tox – CF airway cell cytotoxicity counter-screen; AID 602141; KKLEB CF airway cells viability, ATPlite luminescence, overnight; active compounds read low; cells stimulated with P. aeruginosa culture filtrate; activity change (cytotoxicity), % at 5 µM; 0.36% of 360,000 active;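 active = corrected activity change at or below -50% at 5 µM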
Peg3 promoter – reduces Peg3 promoter-driven luciferase expression in HeLa | HeLa PEG-Prom luciferase reporter, luminescence, overnight | 1.7% of 360,000 active | inhibition, % at 20 µM | AID 588405;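 active = inhibition of at least 50% at 20 µM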
HIF-2a block – blocks HIF-2a reporter activity; 0.72% of 360,000 active; 786-0 RCC cells HIF-2a reporter, luciferase luminescence, overnight; inhibition, % at 18.8 µM;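 active = inhibition of the luminescence signal of 40% or more relative to plate controls, in a single-dose primary screen at 18.75 µM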
Mdm2-MdmX conf – confirmation of human Mdm2/MdmX interaction inhibitors; shares compounds with Mdm2 MdmX PPI; Mdm2-MdmX binding, luminescent assay; inhibition, % at 8 µM; 55% of 10,000 active; AID 489028; in the data active = inhibition above about 40%
Full FLuc ctr – inhibits full-length luciferase, flagging false Mdm2/MdmX hits; shares compounds with Mdm2 MdmX PPI; SaOS-2 full-length luciferase counterscreen, luminescence; inhibition, % at 8 µM; 77% of 6,200 active; AID 504607;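 active = mean inhibition at 8 µM reaching about 37%, which flags the compound as non-specific, limit read from the data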;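 note: p53-null SaOS-2 cells with luciferase driven by a doxycycline-inducible promoter; compound on cells about two nights before reading with doxycycline added after day one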
Numbers without * were called inactive; / = no result given. Compounds with a hit are over-represented: about 4.6% of the library has one in this group of screens.

SMILES	CF NFkB block	ABHD5-PLIN5 inh	Mdm2 MdmX PPI	KKLEB tox	Peg3 promoter	HIF-2a block	Mdm2-MdmX conf	Full FLuc ctr
Cc1ccc(OC(F)F)c(NC(=O)Nc2cccc(C(F)(F)F)c2)c1	17	-13	88*	-20	30	-67	59*	24
O=C(Nc1nc(-c2ccccc2)cs1)c1cccc([N+](=O)[O-])c1	-65	-6	-28	24	-164	-281	/	/
CC1=C(C(=O)N(C)C)CC(CC(=O)NC(c2ccccc2)c2ccccc2)C(=O)N1CCCN1CCCC1=O (configuration not stated)	-21	0	/	10	5	0	/	/
O=C(O)CN1C(=O)/C(=C/c2ccccc2Br)Oc2ccccc21	-8	4	1	4	-11	-5	/	/
COc1cc(C(=O)N2CCCCC2c2cc(C(=O)NCc3cccnc3)no2)cc(OC)c1C (configuration not stated)	3	-3	/	10	7	10	/	/
CC(=Cc1ccccc1)C=C1SC(=S)N(CCCC(=O)Nc2ccc(C(=O)O)cc2)C1=O	16	-3	/	22	-122	-23	/	/
CCN(CC(=O)Nc1c(F)cccc1F)C(=O)c1cccc(S(=O)(=O)N(C)c2ccccc2)c1	-2	5	-2	3	15	4	/	/
CN(C)c1ccc(/C=C2/SC(=O)N(CCN=C3NS(=O)(=O)c4ccccc43)C2=O)cc1	10	4	60*	-12	-59	-81	21	/
Cc1cc(OCC(=O)N2CCN(c3ccccc3)CC2)c2c(C)c(C)c(=O)oc2c1	-27	-3	64*	9	37	6	67*	87*
Cc1cc(C(=O)NC2CC(C)(C)Cc3c2cnn3-c2ccccc2)n(C)n1 (configuration not stated)	18	4	21	1	6	18	/	/
COc1cc(C)cc(OC)c1OCC(=O)Nc1cc(C)on1	-1	-8	-16	-7	11	1	/	/
CCn1c2ccccc2c2cnc(N=CN(C)C)c(C#N)c21	33	4	76*	2	-16	3	87*	20
COCCOC(=O)C1=C(C)NC(SCC(=O)NC(C)(C)C)=C(C#N)C1c1ccco1 (configuration not stated)	11	-2	9	-11	25	10	/	/
COc1ccccc1N1CCN(C2CCN(C3CCC(c4ccccc4)CC3)CC2)CC1 (configuration not stated)	/	/	60*	/	/	/	29	/
CCOC(=O)c1sc2nc(CSc3ccccc3Cl)[nH]c(=O)c2c1C	-4	-5	52*	6	0	-6	-2	/
COCCCN(C(=O)CCOc1ccccc1C)c1c(N)n(Cc2ccccc2)c(=O)[nH]c1=O	-8	1	4	-12	20	13	/	/
Cc1ccc(N(CC(=O)NCCc2ccc(Cl)cc2)S(=O)(=O)c2c(C)noc2C)cc1	7	-13	15	-8	18	16	/	/
CCCn1c(=O)c(C(=O)OCC)c(O)c2cc(Br)ccc21	-16	2	24	6	-6	13	/	/
Cc1nnc2c(NCCc3ccccc3)nc3ccccc3n12	-51	-4	57*	-3	-5	1	15	/
COc1ccc(C2c3ccc4ccccc4c3Oc3ncn(CCO)c(=N)c32)cc1 (configuration not stated)	9	8	97*	-16	103*	8	51*	76*
Cn1c(=O)c(C(=O)NNC(=O)c2ccc(Br)cc2)c(O)c2ccccc21	2	-3	54*	-3	54*	7	30	/
CC1CN(C(=O)c2ccc(Br)c(S(=O)(=O)N3CCOCC3)c2)CC(C)O1 (configuration not stated)	13	4	7	1	19	9	/	/
CCCn1c(CC)nc([N+](=O)[O-])c1Sc1ccc(C)cc1	36	2	64*	-14	13	9	12	/
O=C(Nc1cccc(Cl)c1)c1nc[nH]c1C(=O)NCCN(CCNC(=O)c1[nH]cnc1C(=O)Nc1cccc(Cl)c1)CCNC(=O)c1[nH]cnc1C(=O)Nc1cccc(Cl)c1	9	6	75*	-22	41	-1	24	/
CCOc1ccc(NC(=O)COC(=O)Cn2cnc3ccccc32)cc1	-8	2	35	6	-9	10	/	/
SMILES	CF NFkB block	ABHD5-PLIN5 inh	Mdm2 MdmX PPI	KKLEB tox	Peg3 promoter	HIF-2a block	Mdm2-MdmX conf	Full FLuc ctr
Cc1ccc(-c2csc3ncnc(-n4nnc5ccccc54)c23)cc1	3	-2	15	-3	18	30	/	/
CN1Cc2c(N3CCOCC3)nc3sc(C(=O)c4ccccc4)c(N)c3c2CC1(C)C	-8	13	59*	-8	34	-1	24	/
Cc1occc1C(=O)O/N=C(\N)c1ccc(Cl)cc1	-5	2	100*	6	-218	-171	50*	148*
O=C(N/N=C(\Cc1ncc[nH]1)c1ccccc1)c1ccncc1	18	-4	67*	5	31	18	63*	30
CCN(CC)C(=O)Cn1cc(S(=O)(=O)CC(=O)Nc2ccccc2C)c2ccccc21	12	0	11	-9	1	17	/	/
CCOc1ccc(C(=O)/C=C/Nc2ccc(S(=O)(=O)N=C(N)N)cc2)cc1	-8	-3	74*	13	-24	-5	14	/
Cc1cc(C)cc(NC(=O)Nc2ccc(-n3ccc(C(F)(F)F)n3)cc2)c1	1	-10	37	8	-29	-67	/	/
COC(=O)c1[nH]c2c(c1C)C(=O)CC(c1ccc(OC)c(OC)c1)C2 (configuration not stated)	11	7	8	-9	9	16	/	/
O=C(OCc1cn([C@H]2CN(CC3CCCCC3)[C@@H](c3ccccc3)C[C@@H]2O)nn1)c1ccccc1	-18	-1	/	10	16	7	/	/
CCN1C(=O)[C@H]2[C@@H](c3ccc(-c4ccccc4)cc3)N3CCCC[C@@]3(C(=O)OC)[C@H]2C1=O	10	-7	26	-6	2	17	/	/
CCN(CC)CCNC(=O)c1ccc(NC(=O)c2cccc(S(=O)(=O)N3CCc4ccccc43)c2)cc1	6	10	76*	-18	77*	11	44*	67*
O=C(c1cc(C2CC2)nc2ccccc12)N1N=C(C(F)F)CC1(O)C(F)F (configuration not stated)	4	-2	11	4	21	18	/	/
COc1ccc(CN2CCN(Cc3ccc(CO)o3)CC2CCO)cc1C (configuration not stated)	-13	8	12	5	-18	18	/	/
Cc1ccc(S(=O)(=O)Nc2cc(-c3nn(C)c(=O)c4ccccc34)ccc2N2CCOCC2)cc1	-45	-2	86*	-14	24	14	77*	30
O=C(COC(=O)c1c2c(nc3ccccc13)/C(=C/c1cccc([N+](=O)[O-])c1)CCC2)NC1CCS(=O)(=O)C1 (configuration not stated)	-1	15	71*	-5	40	-22	31	/
COc1ccc(NC(=O)c2oc3ccccc3c2NC(=O)COc2ccccc2OC)c(OC)c1	54*	3	70*	-54*	3	-16	-5	/
COc1cccc(/C(O)=C/c2nc3ccc(C(=O)NCCc4cccc(C)c4)cc3[nH]c2=O)c1	7	9	65*	-10	0	-42	2	/
